# The sample as a whole holds a higher share of hits than the screen did.
# FECH inh: inhibitors of human ferrochelatase, primary screen, biochemical, purified FECH, Ni-mesoporphyrin absorbance; Ni-mesoporphyrin absorbance 550 nm; 20,000 tested, 3.3% active; Ferrochelatase, mitochondrial (Homo sapiens), P22830; calls only at 10 µM (by protocol);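 active = enzyme reaction rate more than 3 SD below the solvent-only control wells on the same plate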;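 also: lower slope than DMSO wells means FECH inhibition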
# Target sequence (P22830 whole entry, looked up): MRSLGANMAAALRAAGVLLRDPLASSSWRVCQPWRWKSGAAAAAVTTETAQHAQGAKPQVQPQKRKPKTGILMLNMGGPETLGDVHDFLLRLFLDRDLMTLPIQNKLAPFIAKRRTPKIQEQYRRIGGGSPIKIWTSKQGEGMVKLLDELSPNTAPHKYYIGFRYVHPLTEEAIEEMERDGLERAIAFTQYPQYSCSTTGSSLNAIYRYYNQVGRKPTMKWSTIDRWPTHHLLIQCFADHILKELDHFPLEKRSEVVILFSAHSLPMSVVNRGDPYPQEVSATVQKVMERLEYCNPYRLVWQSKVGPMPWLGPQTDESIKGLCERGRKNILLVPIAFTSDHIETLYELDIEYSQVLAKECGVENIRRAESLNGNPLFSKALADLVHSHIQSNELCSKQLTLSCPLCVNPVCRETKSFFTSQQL
# * hit, by the source's call; i = inactive; + = active, no number.
SMILES,FECH inh
O=C(CCc1ccccc1)Nc1nc2n(n1)C(c1ccccc1Cl)C=C(c1ccccc1)N2 (configuration not stated),i
CCc1nc2nc(C)[nH]n2c(=O)c1NC(=O)Nc1cc(C)ccc1OC,i
Cc1cc(Cl)cc2c(=O)n(CC3(CO)CCC3)cnc12,+
CCOC(=O)N1CCC(Nc2nc(-c3cccnc3)nc3c2CCNC3)CC1,i
Cc1ccc(-c2n[nH]c(=O)c3c2CCCC3)cc1S(=O)(=O)Nc1ccc(S(N)(=O)=O)cc1,i
Cc1ccc(NC(=O)CN2CCN(Cc3ccc(F)cc3)S2(=O)=O)cc1,i
CCc1ccc(Cn2c(CNS(=O)(=O)c3ccc([N+](=O)[O-])cc3)nc3cccnc32)cc1,+
Cc1ccc(CNC(=O)C2(C)Cn3nc(C(=O)NC4CCCCC4)cc3C(=O)N2C)cc1 (configuration not stated),i
CN1CCC2(CC1)CN(Cc1cccnc1OCC(F)(F)F)CCN2C,i
COc1cc2c(=O)n(Cc3ccc(C(=O)NC4CCCC4)cc3)c(=O)n(CC(N)=O)c2cc1OC,i
Cn1c(CCc2cccc(NC(=O)C3CCN(S(=O)(=O)N4CCCC4)CC3)c2)nc2ccccc21,+
O=C(NC1CC1)C1CCN(c2ccc(-c3cccs3)nn2)CC1,i
Cc1noc2c1C(c1ccc(-c3nc4ccccc4n3C)o1)CC(=O)N2 (configuration not stated),i
CCC(=O)Nc1ccccc1-c1nnc(SCC(=O)Nc2cc(C)cc(C)c2)[nH]c1=O,+
CCCNC(=O)NCCc1nc2cccnc2n1C1CCCCC1,i
Cc1cccc(NC(=O)CN2C(=O)CN(C)C(=O)c3ccccc32)c1,i
NS(=O)(=O)c1ccc(NC(=O)c2ccc(-c3nc(-c4ccccc4)no3)cc2)cc1,i
Cc1ccc(-c2nc3cccnc3n2CCNS(=O)(=O)c2c(C)cc(C)cc2C)cc1,i
CCc1nc(C2CC(=O)Nc3[nH]ncc32)c(C)[nH]1 (configuration not stated),i
CCOc1ccc(NC(=O)CN2CCN(Cc3cccc(C)c3)S2(=O)=O)cc1,i
CCC(=O)Nc1cccc(C(=O)NCc2sc(C)nc2CC)c1,+
Cc1ccccc1-c1nc2nc(CNc3ccc(Cl)cc3)cc(=O)n2[nH]1,+
CC(C)C(C)n1nccc1NC(=O)Cn1cnc2ccsc2c1=O (configuration not stated),i
Cn1nc(C(=O)NCc2ccccc2)c2c1CCN(C(=O)C1CCC1)C2,+
Cc1ccc(CN2CC(=O)N(Cc3cccc(C(F)(F)F)c3)c3ccccc3S2(=O)=O)cc1,i
SMILES,FECH inh
CC(C)c1ccc(NC(=O)CN2C(=O)CN(C)C(=O)c3ccccc32)cc1,i
COc1ccc(N2CC(NC(=O)c3ccccc3F)CC2=O)cc1 (configuration not stated),i
Cc1ccsc1CNc1ccccc1C(=O)N(Cc1nccn1C)C1CC1,i
Cc1nc(C(=O)N(C)Cc2cc(-c3cccs3)n[nH]2)cs1,i
CC(C(=O)N1CCc2c(nc(-c3ccccn3)[nH]c2=O)C1)N1CCCC1 (configuration not stated),i
CCCc1c(C)nc2ncnn2c1Sc1ccccc1NC(=O)c1ccco1,i
CCCn1ncc2[nH]c(-c3c(OC)ccc4ccccc34)nc21,i
Cc1cccc(N(Cc2nc3nc(C)cc(C)n3n2)C(=O)c2ccc(C(C)(C)C)cc2)c1,+
CC1c2cccn2CCN1C(=O)CNS(=O)(=O)c1cccs1 (configuration not stated),i
COc1cc(C(=O)N2CCc3c(c(C(=O)NCc4ccccc4)nn3C)C2)cc(OC)c1OC,i
CN(CCCNC(=O)C1CCCN1c1nnc(N2CCCC2=O)s1)C1CCCCC1 (configuration not stated),i
CCOC(=O)Cn1c(=O)n(-c2ccc(C)c(C)c2)c2nc(C)nc(C(N)=O)c21,i
O=S(=O)(NCCn1c(-c2ccc(F)cc2)nc2cccnc21)c1ccccc1Cl,i
Cc1ccc(-c2cc(N3CCN(S(=O)(=O)c4ccc(CC(C)C)cc4)CC3)ncn2)cc1,i
COc1ccccc1CNc1nc2nc(CNc3ccccc3)cc(=O)n2[nH]1,i
CCN1C(SCC(=O)N2CCN(c3ccccc3)CC2)=NS(=O)(=O)c2ccccc21,+
CN1C(=O)c2cc(C(=O)NCCCN3CCCC3)nn2CC1(C)C(=O)NCc1ccc(F)cc1 (configuration not stated),i
Cc1cc(N2CCCC2)nc(N2CCN(S(=O)(=O)c3ccccc3Cl)CC2)n1,i
O=C1CC(C(=O)NCc2ccccc2)N=C(Nc2ccc(F)cc2)N1 (configuration not stated),i
CCCCNC(=O)[C@@H]1CC=CC[C@@H]1C(=O)N1C[C@H]2C[C@H](O)[C@H](O)C[C@H]2C1,i
Cc1cc(N2CCCC2)nc(N2CCN(S(=O)(=O)c3ccccc3)CC2)n1,i
CCC(=O)Nc1ccccc1-c1nnc(SCC(=O)Nc2ccc(Cl)c(Cl)c2)[nH]c1=O,i
Cc1cc(C)n2nc(CN(C(=O)c3ccccc3)c3ccc(Cl)cc3)nc2n1,i
O=C(Nc1cccc(Br)c1)N1CCC(n2cnc3cccnc32)CC1,i
O=C(CN1N=C(c2ccccc2)c2ccccc2S1(=O)=O)Nc1cccc(Cl)c1,+
SMILES,FECH inh
CC(=O)N[C@H]1C[C@@H](C(c2ccccc2)c2ccccc2)O[C@@H](C(C)C)C1,i
CCc1c(C)nc2ncnn2c1Sc1ccc(NC(=O)Nc2ccc(C)c(C)c2)cc1,i
COc1c[nH]c(C(=O)N2CCCC(N3CCc4ccccc4C3)C2)cc1=O (configuration not stated),i
Cc1ccc(C(=O)Nc2nc3n(n2)C(c2ccccc2Cl)C=C(c2ccc(C)cc2)N3)cc1 (configuration not stated),i
COc1ccccc1-c1nc(Cn2c(=O)c3cnc(-c4ccc(C)cc4)nc3n(C)c2=O)c(C)o1,+
CCOC(=O)c1c(NC(=O)c2cccs2)sc2c1CCN(Cc1ccccc1)C2,i
CN(Cc1nc2ccc(F)cc2[nH]1)C(=O)c1cnn(Cc2ccccc2)c1,i
CCN(CC)c1ncc(NS(=O)(=O)c2ccccc2Cl)cc1C(=O)O,i
COc1ccc(CNc2nc3nc(CNc4ccccc4)cc(=O)n3[nH]2)cc1,i
Cc1ccc(Cn2c(CCNC(=O)Nc3ccccc3Cl)nc3cccnc32)cc1,i
O=S(=O)(c1ccc(Br)cc1)N1CCN(c2cc(-c3cccc(F)c3)ncn2)CC1,i
Cc1nc(C(C)C)cc(N2CCCC(OCc3ccccn3)C2)n1 (configuration not stated),i
COc1cccc(NC(=O)N2CCC(n3cnc4cccnc43)CC2)c1,+
CN(Cc1nc2ccc(Cl)cc2[nH]1)C(=O)c1cc(C2CC2)[nH]n1,i
COc1cc(OC)c(CN2CCN(C)C(C(=O)O)C2)cc1Cl (configuration not stated),i
CCc1cc(Sc2ccc(NC(=O)Nc3cccc(F)c3)cc2)n2ncnc2n1,i
Cc1ccccc1-c1cc(O)c2c(c1)CN(Cc1nccs1)CCO2,i
O=C1NCC2(CCN(c3ccnc(C(=O)NCCc4ccccc4)c3)CC2)O1,i
CC1CCCN(CCNC2CCN(Cc3ccccn3)CC2)C1 (configuration not stated),i
CCc1cccc(NC(=O)CN2CCCN(Cc3ccc(OC)cc3)S2(=O)=O)c1,i
COc1ccc(Nc2nc(N(C)C)nc3c2cnn3-c2ccccc2)cc1,+
Cc1cccc(NCc2nc3nc4c(c(=O)n3[nH]2)CCC4)c1,+
CC(=O)c1ccc(C(=O)N2CCn3c(C(N)=O)cnc3C2)s1,i
Cc1cc(Nc2ccc(OC(=O)c3ccc(C)c(C)c3)cc2)n2nc(-c3cccnc3)nc2n1,i

# Screening results: PubChem, Corson Lab, School of Medicine, Indiana University
